Measured values from PubChem BioAssay (NCI).
This is part of a sample that, as a whole, favours compounds with a hit. Of some 83,000 tested, about 20% had one in any assay.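 The endpoint reported here, percent growth, reads 100 for growth as untreated, 0 for no net growth and -100 for all cells dead.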 Unmarked numbers belong to inactive results. Activity calls are given as the source filed them.

Tested on: A498 renal
Test: NCI-60 one-dose screen, 48 h (100 = growth as untreated, 0 = no growth, -100 = all killed)
Conditions: 10 µM unless noted
Method: Growth inhibition of the A498 human tumor cell line is measured as a screen for anti-cancer activity. Cells are grown in 96 well plates and exposed to the test compound for 48 hours. Compounds are tested at a single concentration, which is 10^-5 M for most compounds. The reported endpoint is percent growth (GI% or GIPRCNT), where numbers from 0 - 100% represent growth inhibition, and numbers from -100% - 0 represent cell death. For example, a value of 40 represents 60% growth inhibition. A value of 0 means no net growth occurred over the course of the experiment. A value of -40 indicates 40% of cells at the beginning of the experiment died by the end of the experiment. A value of -100 means all cells are dead at the end of the experiment.
NCI-60 Human Tumor Cell Lines Screen was performed using the standard one-dose NCI protocol, which is described in more detail at https://dtp.cancer.gov/discovery_development/nci-60/default.htm.
Compounds with GIPRCNT values below 10 were considered active. Activity score was based on GIPRCNT using the following formula: […]
Score is 0 for GIPRCNT values of 100 or above, 50 for GIPRCNT values of 0, and 100 for GIPRCNT values of -100.

Structure (SMILES) | growth
O=C(O)CCC(=O)c1ccc(C2CCCCCC2)cc1 | 89.2%
COc1ccc(S(=O)(=O)N(Cc2ccc3c(n2)C=CC(C)(C)O3)C2CCC2)cc1OC | -25.4% (active)
Cc1cc(OC(=O)c2ccc([N+](=O)[O-])cc2)nc2[nH]c(=O)sc12 | 104%
COc1ccc(-c2nc(-c3ccccn3)c(-c3ccccn3)n2CC(C)C)cc1OC1CCCC1 | -14.3% (active)
O=C(NCCCN1CCC(N2CCCCC2)CC1)C1=Cc2cc(Br)ccc2OC1 | 52.7%
CC1CCCCN1CCCNC(=O)c1ccc2c(c1)sc1nc(-c3ccc(F)cc3)cn12 (stereo not given) | 83.7%
O=C(CCc1nnc2sc(Cc3ccccc3Cl)nn12)c1nc2ncccc2[nH]1 | 87.5%
Cc1sc2ncnc(Sc3nc4ccccc4[nH]3)c2c1C | 24.5%
CNCCNc1nc2ccccc2c2c(=O)c3cc(F)ccc3sc12 | 38.9%
CC(=O)Nc1nc2c(s1)CCc1c-2cn(S(=O)(=O)c2ccccc2)c1-c1ccccc1 | 88.1%
O=C(Nc1ccc(-c2nc3cc4ccccc4cc3[nH]2)cc1)c1cccc(Br)c1 | 68.5%
COc1ccc(-c2nocc2-c2cccs2)cc1 | 107%
COc1ccc(-c2nc(-c3ccccc3)c(-c3ccccc3)[nH]2)cc1OC1CCCCC1 | 68.2%
CCCCCCC(O)(c1ccc(F)cc1)C(CN1CCOCC1)c1ccccc1 (stereo not given) | 50%
Cc1nc2ccccc2c(/C=C/c2ccccc2)c1C(=O)/C=C/c1ccc(Cl)cc1 | 36.7%
COc1cc(C(=O)Nc2ccc(-c3nc4ccccc4[nH]3)cc2)cc(OC)c1OC | 37.6%
O=C1/C(=C/c2cccc(O)c2)COc2ccc(O)cc21 | 117%
OC(c1ccccc1)c1nnc(SCc2ccccc2)n1Cc1ccccc1 (stereo not given) | 90.1%
O=Nc1c(O)ccc2ccccc12.O=Nc1c(O)ccc2ccccc12.O=Nc1c([O-])ccc2ccccc12.[Fe+3] | 105%
COc1ccc2c(c1)C=C1CSCC3=Cc4cc(OC)ccc4OC13O2 | 4.68% (active)

Structure (SMILES) | growth
CCOC(=O)c1cc2c(n1Cc1cc(OC)c(OC)c(OC)c1)-c1oncc1CCC2 | -22.9% (active)
CCOC(=O)c1cnc2c(C)cccc2c1Nc1ccc(C(C)=O)cc1 | 46.5%
CN(C)/C=C1\SC(=Nc2ccc(Cl)cc2)NC1=O | 94.6%
CCn1c(Cc2ccccc2Nc2c(Cl)cccc2Cl)nnc1SCC(=O)NN1C(=O)/C(=C/c2cccc(OC)c2OC)SC1=S | 103%
COc1cc(C(C)n2cc(-c3ccccc3)nn2)ccc1OC1CCCC1 (stereo not given) | 55.6%
COC(=O)[C@H]1CCCN1C(=O)[C@H]1CCCN1C(=O)[C@H](Cc1c[nH]c2ccccc12)NC(=S)Nc1cc(C(F)(F)F)cc(C(F)(F)F)c1 | 77%
NCCNc1nc2ccccc2c2c(=O)c3cc(F)cc(Cl)c3sc12 | 46.9%
O=c1c2cc(F)cc(Cl)c2sc2c(Cl)nc3ccccc3c12 | 103%
O=NN(Cc1cccnc1)C(=O)NC1CCCCC1 | 103%
COC(=O)C1(C)COP(=O)(Nc2ccc(OC)cc2)OC1 (stereo not given) | 101%
O=C1c2cc(Cl)ccc2Oc2cc([N+](=O)[O-])ccc2N1c1ccc(F)cc1F | 91.3%
Clc1ccc(Oc2ccc(Nc3ncnc4onc(-c5ccccc5)c34)cc2)c(Cl)c1 | 103%
COc1ccc(-c2cn[nH]c2-c2cc(OC)c(OC)c(OC)c2)cc1OCc1ccccc1 | -18.9% (active)
COc1ccc(C2C3=C(COC3=O)N(CCO)c3cc4c(cc32)CCC4)cc1OC (stereo not given) | 29%
CCCC(=O)CC(C)=O.CCCC(=O)CC(C)=O.[Cu] | 122%
CCOc1cccc(/C=N/NC(=O)C(=O)Nc2cccc(C(F)(F)F)c2)c1O | 55.9%
COc1cc2nc(-c3cnc(N(C)C)nc3)nc(NC3CCN(Cc4ccccc4)CC3)c2cc1OC | 43.2%
Cc1nc(Nc2cn[nH]c2C(=O)Nc2ccc(CN3CCN(C)CC3)cc2)c2ccsc2n1 | 66.7%
Cc1sc2ncn(CC(=O)Nc3ccc(S(N)(=O)=O)cc3)c(=O)c2c1C | 100%
O=C(CSc1nc2ccccc2c(=O)n1-c1ccccc1)Nc1ccc(C(=O)/C=C/c2ccc(Cl)cc2)cc1 | 95.2%
